Data on 36 compounds can be found in ChEMBL document CHEMBL3433997, “St. Jude Leishmania screening dataset” (2016).

Common to all, as to assay type: functional
In assay [1] the target is Solute carrier family 2, facilitated glucose transporter member 1 (Homo sapiens) (UniProt P11166). In words: ST_JUDE_LEISH: Cytotoxicity at 2uM final concentration against transgenic Leishmania Mexicana promastigotes LmGLUT1 that are glucose transport deficient and complemented with the human glucose transporter GLUT1. Activity is measured by DNA content using SYBR green in vitro.

Assay [2] concerns the target Hexose transporter 1 (Plasmodium falciparum) (UniProt O97467). The assay is described as follows: ST_JUDE_LEISH: Cytotoxicity at 2uM final concentration against transgenic Leishmania Mexicana promastigotes LmPfHT that are glucose transport deficient and complemented with the Plasmodium falciparum hexose transporter. Activity is measured by DNA content using SYBR green in vitro.

The target of assay [3] is Glucose transporter (Leishmania mexicana) (UniProt O61059). The assay is described as follows: ST_JUDE_LEISH: Cytotoxicity at 2uM final concentration against transgenic Leishmania Mexicana promastigotes LmGT2 that are glucose transport deficient and complemented with the L. Mexicana glucose transporter 2. Activity is measured by DNA content using SYBR green in vitro.

Sequence of Solute carrier family 2, facilitated glucose transporter member 1 (Homo sapiens) (P11166 whole entry): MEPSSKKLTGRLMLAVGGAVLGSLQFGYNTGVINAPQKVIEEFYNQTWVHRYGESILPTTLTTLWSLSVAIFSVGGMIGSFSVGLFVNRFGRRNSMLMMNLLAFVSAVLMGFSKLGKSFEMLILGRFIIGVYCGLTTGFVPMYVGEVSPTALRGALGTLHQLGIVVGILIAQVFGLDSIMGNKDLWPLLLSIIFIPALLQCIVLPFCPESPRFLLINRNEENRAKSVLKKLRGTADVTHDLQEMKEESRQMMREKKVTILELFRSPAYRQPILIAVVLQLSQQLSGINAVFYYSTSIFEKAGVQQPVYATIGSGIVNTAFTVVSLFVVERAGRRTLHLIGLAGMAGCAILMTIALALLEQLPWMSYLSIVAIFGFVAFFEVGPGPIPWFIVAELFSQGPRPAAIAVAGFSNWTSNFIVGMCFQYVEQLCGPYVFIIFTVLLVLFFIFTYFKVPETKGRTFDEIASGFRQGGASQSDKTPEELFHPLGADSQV

For the compound `Oc1ccc(-c2nc3c(N4CCN(Cc5ccccc5)CC4)cccc3n2C2CCNCC2)cc1`, the inhibition in assay [1] was 3.29%; in assay [2], 7.64%; in assay [3], 2.62%.

Consider `CC1=C(C(=O)Nc2ccc(Cl)cc2)C(c2ccncc2)n2nc(C(F)(F)F)nc2N1` (stereo not drawn), for which the inhibition in assay [1] is 3.72%; in assay [2], 2.96%; in assay [3], -2.29%.

`COCCn1c(Sc2ncnc3sccc23)nc2ccccc21`: the figures for the inhibition in assay [1], in assay [2] and in assay [3] were 0.98%, 2.13% and 1.8%, respectively.

Regarding `CC(=NNC(S)=NC(C)(C)C)c1ccccn1`, the inhibition amounted to 65.9% in assay [1], 69.5% in assay [2] and 49.6% in assay [3].

`CC(C)CCNC(=O)[C@@H]1[C@H]2C(=O)N(C3CCCCC3)C(=O)[C@H]2[C@H]2C=C[C@@H]3C(c4ccc(C(C)(C)C)cc4)=NO[C@@H]3N21`: the results for the inhibition in assay [1], in assay [2] and in assay [3] were 13.3%, 11.4% and 7.33%, respectively.

As to `O=C(/C=C/c1ccc(C(F)(F)F)cc1)NCCCCCN1CCCN(C(=O)Nc2ccc(Cl)c(Cl)c2)CC1`, the inhibition was -0.66% in assay [1], -0.09% in assay [2] and -0.19% in assay [3].

With `O=[N+]([O-])c1ccccc1/C=N/Nc1ccnc2cc(Cl)ccc12`, the inhibition in assay [1] was 4.36%; in assay [2] it was 4.22%; in assay [3] it was 3.41%.

With `COc1cc2c(cc1OC)C(c1ccc(Br)cc1)CN(C)CC2` (stereo not drawn), the inhibition in assay [1] came to 1.39%; in assay [2], 4.21%; in assay [3] it was 4.35%.

For the compound `CC1(C)NC(N)=NC(=N)N1OCCCOc1ccccc1Cl`, the inhibition came out at 8.95% in assay [1], 10% in assay [2] and 12% in assay [3].

On to `CN(C)CCN(C)Cc1ccc(-c2cccc(NC(=O)c3cccc(C#N)c3)c2)cc1`, for which the inhibition was determined as 15.4% in assay [1], 10.9% in assay [2] and 8.24% in assay [3].

For `Cc1cccc(-c2nc3cc(NC(=O)c4ccc([N+](=O)[O-])o4)ccc3o2)c1`, the inhibition is 6.53% in assay [1], 7.69% in assay [2] and 2.04% in assay [3].

Take `COc1cccc2cc(C(=O)N[C@@H](CC(C)C)C(=O)Nc3cc(F)ccc3Br)oc12`: the inhibition in assay [1] came out at 1.51%; in assay [2] it was 0.34%; in assay [3] it was 0.22%.

Regarding `COc1cc(C)nc2ccc(NC(=O)c3cc(C(F)(F)F)cc(C(F)(F)F)c3)cc12`, the inhibition in assay [1] is 16.3%; in assay [2] it was 12.8%; in assay [3] it was 10.1%.

As to `Cc1cc(C)n(-c2nc(Nc3cccc(C(F)(F)F)c3)nc(-n3nc(C)cc3C)n2)n1`, the inhibition in assay [1] was -2.75%; in assay [2], -3.09%; in assay [3], -1.11%.

Turning to `Cc1cc(NCCc2ccccc2)nc(NC(=N)Nc2cccc(F)c2)n1`, the results for the inhibition in assay [1], in assay [2] and in assay [3] were 2.17%, 3.28% and -0.09%, respectively.

As to `O=C1C(C2CCC(c3ccc(Cl)cc3)CC2)=C2OCC3COC2(O3)c2ccccc21` (stereo not drawn), the values for the inhibition in assay [1], in assay [2] and in assay [3] were 1.13%, 0.99% and -0.99%, respectively.

As to `COc1cc(C)c(NC(=O)c2cccc3c(=O)c(C)c(-c4ccccc4)oc23)cc1OC`, the results for the inhibition in assay [1], in assay [2] and in assay [3] were 6.49%, -0.38% and -1.52%, respectively.

For `Cc1cccc2nc(-c3cccc(-c4cccc(NC(=O)Cc5c[nH]cn5)c4)c3)[nH]c12`, the inhibition in assay [1] came out at 1.54%; in assay [2], 2.27%; in assay [3], 2.94%.

With `Cc1[nH]c2c(C)cccc2c1C1CCN(CCC2CCN(C(=O)/C=C/c3ccc(Cl)c(Cl)c3)CC2)CC1`, the inhibition in assay [1] is 3.84%; in assay [2], 3.13%; in assay [3], 2.49%.

Regarding `CCCNCc1ccc(-c2ccc(CNC3Cc4ccccc4C3)cc2)nc1`, the figures for the inhibition in assay [1], in assay [2] and in assay [3] were -0.04%, 2.5% and 1.53%, respectively.

For the compound `CN(C)CCNC(=O)[C@H](CC1CCCCC1)NC(=O)c1ccc(O)c(-c2ccc(Cl)c(Cl)c2)c1`, the inhibition in assay [1] was found to be 4%; in assay [2], 2.85%; in assay [3] it was 1.78%.

Consider `COc1ccccc1CCNc1nc(C)cc(NCCC(=O)Nc2ccccc2)n1`, for which the inhibition in assay [1] was determined as 1.82%; in assay [2] it was 2.34%; in assay [3] it was 1.43%.

`Cc1nc(-c2nc(NCCc3c(C)noc3C)ncc2-c2ccsc2)sc1C`: the figures for the inhibition in assay [1], in assay [2] and in assay [3] were 1.02%, 1.58% and 2.5%, respectively.

For the compound `c1ccc2[nH]c(-c3ccc(-c4ccc(CNCC5CCCO5)cc4)s3)nc2c1` (stereo not drawn), the figures for the inhibition in assay [1], in assay [2] and in assay [3] were 5.5%, 4.61% and 5.42%, respectively.

`O=C(c1cc(C(=O)Nc2ccccc2F)c(=O)n(-c2ccccc2F)c1)c1cc(Cl)ccc1O`: the inhibition in assay [1] was 1.31%; in assay [2], -0.63%; in assay [3], -2.18%.

On to `O=C(Nc1ccc2c(c1)CCN(C1CCC1)CC2)c1ccc(-c2cn3ccccc3n2)cc1`, for which the inhibition turned out to be 3.01% in assay [1], 1.01% in assay [2] and 3.48% in assay [3].

Consider `O=C(Nc1nc2cc(S(=O)(=O)NCc3ccc(Cl)c(Cl)c3)ccc2n1CCCn1ccnc1)c1ccc(Cl)cc1`, for which the inhibition is 6.51% in assay [1], 4.45% in assay [2] and 4.53% in assay [3].

Turning to `c1cc(CN2CCCCC2)cc(OCCCNc2ccnc3ccccc23)c1`, the results for the inhibition in assay [1], in assay [2] and in assay [3] were 18%, 7.87% and 5.12%, respectively.

As for `Cc1cnc2ccc(NS(=O)(=O)c3sc4ccc(Cl)cc4c3C)cc2c1N1CCNCC1`, the results for the inhibition in assay [1], in assay [2] and in assay [3] were 3.23%, 4.04% and -0.02%, respectively.

With `CC(C)(C)c1ccc(CNC(=O)COc2ccc(-c3nnc(-c4cccc([N+](=O)[O-])c4)o3)cc2[N+](=O)[O-])cc1`, the inhibition was -0.15% in assay [1], -0.74% in assay [2] and -0.93% in assay [3].

Consider `O=C(Nc1cccc(CN2CCCN(Cc3ccc(F)cc3)CC2)c1)c1cc2ccccc2s1`, for which the results for the inhibition in assay [1], in assay [2] and in assay [3] were -2.26%, -1.55% and -0.88%, respectively.

Consider `Clc1ccc(Sc2cncnc2N2CCOCC2)cc1`, for which the inhibition is 3.31% in assay [1], 1.01% in assay [2] and -0.01% in assay [3].

Take `O=c1cc(NCCCCNCc2cccc(C(F)(F)F)c2)[nH]c2ccccc12`: the inhibition in assay [1] amounted to 9.62%; in assay [2], 7.88%; in assay [3] it was 5.78%.

Turning to `O=C(N[C@H]1CCN(Cc2ccc(OC3CCN(Cc4ccccc4)CC3)c(Br)c2)C1)c1ccc(Cl)c(Cl)c1`, the inhibition is -0.92% in assay [1], 2.97% in assay [2] and 0.77% in assay [3].

With `CN(C)Cc1cccc(-c2cc3c(-c4cnn(C)c4)c(Cl)cnc3[nH]2)c1`, the inhibition in assay [1] is 95.7%; in assay [2], 95%; in assay [3], 94.2%.

On to `CN=C(S)NN=C(C)c1ccccn1`, for which the inhibition is 2.61% in assay [1], -4.43% in assay [2] and -1.99% in assay [3].
